# Results filed as inconclusive are left out. The source made the active and inactive calls. How the source made its calls, unless noted: active means hit-call score of the fitted dose curve at least 0.9, where 1 is the maximum; inactive means score below 0.9.
# Experiments:
# [1] = CCTE_Shafer_MEA_acute_spike_number: CCTE's Neural Acute Assay for Total Number of Spikes, Shafer Lab (AID 2284008);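 on AC50: curve fitted for decrease in spike count so AC50 reflects inhibitors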
# How it was run: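 Using an adaptive detector set to 8x rms noise, spikes were counted in 40-min windows before and after compound addition (0.03-40 uM) to rat cortical networks at 37 C; the well-level change from baseline was analysed relative to DMSO.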
# [2] = CCTE_Shafer_MEA_acute_firing_rate_mean: CCTE's Neural Acute Assay for Mean Firing Rate, Shafer Lab (AID 2284009);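 further: analyzed for loss of signal so actives lower firing rate relative to DMSO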
# How it was run: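 Read-out: well-mean spike rate (spikes/recording length/electrodes), % change from 40 min pre-dose baseline to 40 min with compound. Rat cortical cultures, DIV 13 or 15, 37 C; 0.03-40 uM; DMSO as negative control.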
# [3] = CCTE_Harrill_HTTr_Viability_MCF7: CCTE's 6-hour Cell Viability Assessment for the High-Throughput Transcriptomics (HTTr) Platform, in MCF-7 cells cultured in DMEM + 10% fetal bovine serum, Harrill Lab (AID 2284010)
# How it was run: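 Membrane integrity was scored by high-content imaging of propidium iodide dye exclusion after a 6 h exposure across an eight-point dilution series. Data were fitted bidirectionally relative to DMSO as negative control and baseline.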
# [4] = CCTE_Harrill_HTTr_CellCount_MCF7: CCTE's Cell Proliferation Assessment for the High-Throughput Transcriptomics (HTTr) Platform, Harrill Lab (AID 2284012; active means hit-call score of the fitted dose curve at least 0.9, where 1 is the maximum;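 further: cells exposed to compound for six hours; intended direction is loss of nuclei count meaning fewer cells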)
# How it was run: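 MCF-7 cells were exposed for 6 h to an eight-point dilution series; Hoechst-labeled nuclei were counted by high content imaging. Curves were fitted bidirectionally against DMSO as negative control and baseline, with signal loss indicating reduced cell count.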
# [5] = CCTE_Shafer_MEA_acute_burst_number: CCTE's Neural Acute Assay for Single-Electrode Bursts, Shafer Lab (AID 2284013)
# How it was run: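 Rat cortical cultures, DIV 13/15; 40 min baseline, then 40 min with compound 0.03-40 uM, 37 C. Spikes: 300-5000 Hz band-pass, threshold 8x rms noise. Readout = % change in single-electrode bursts vs baseline, loss-of-signal fit.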
# [6] = CCTE_Shafer_MEA_acute_burst_duration_mean: CCTE's Neural Acute Assay for Mean Burst Duration, Shafer Lab (AID 2284014);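 further: hits are decreases in mean burst duration relative to DMSO controls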
# How it was run: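 Primary rat cortical neurons on 16-electrode MEA wells, treated on DIV 13 or 15 with compound (0.03-40 uM; ≥3 wells each). 40-min baseline and 40-min exposure recordings at 37 C; percent change in mean burst duration per well versus DMSO.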
# [7] = CCTE_Shafer_MEA_acute_per_burst_spike_number_mean: CCTE's Neural Acute Assay for Average Number of Spikes Per Burst, Shafer Lab (AID 2284015);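 further: hits are decreases in mean spikes per burst versus baseline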
# How it was run: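 We recorded spontaneous network firing of rat cortical neurons for 40 min before and 40 min during exposure to compound at 0.03-40 uM, at 37 C. Spikes were detected adaptively at 8x rms noise, and the change in average spikes per burst was fitted against DMSO.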
# [8] = CCTE_Shafer_MEA_acute_burst_percentage_std: CCTE's Neural Acute Assay for Standard Deviation of Burst Percentage, Shafer Lab (AID 2284018);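 further: fitted in the negative direction so actives lower burst percentage SD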
# How it was run: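 Primary rat cortical neurons on 16-electrode MEA wells were recorded 40 min at baseline (DIV 13 or 15), then 40 min after compound (0.03-40 uM), at 37 C. Well value is SD across electrodes of spikes-in-bursts/total spikes; endpoint is percent change, DMSO-referenced.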
# [9] = CCTE_Shafer_MEA_acute_per_network_burst_spike_number_mean: CCTE's Neural Acute Assay for Average Number of Spikes in a Network Burst, Shafer Lab (AID 2284019);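 on AC50: curve fitted for loss of signal so actives reduce spikes per network burst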
# How it was run: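 Primary rat cortical neurons on 16-electrode MEA wells, DIV 13 or 15, 37 C; 40-min baseline then 40-min recording with compound (0.03-40 uM). Spikes per network burst (total spikes/number of bursts) expressed as percent change from baseline, DMSO reference.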
# [10] = CCTE_Shafer_MEA_acute_per_network_burst_spike_number_std: CCTE's Neural Acute Assay for Standard Deviation of Number of Spikes in a Network Burst, Shafer Lab (AID 2284020);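 further: fitted for decrease in spike-number SD versus DMSO so actives lower it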
# How it was run: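 Primary rat cortical neurons on 48-well MEAs (16 electrodes/well) recorded at DIV 13 or 15: 40-min baseline, then 40 min with compound (0.03-40 uM), 37 C. Value is percent change in SD of spikes per network burst, relative to DMSO.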
# [11] = CCTE_Shafer_MEA_acute_per_network_burst_electrodes_number_mean: CCTE's Neural Acute Assay for Mean Number of Electrodes in a Network Burst, Shafer Lab (AID 2284021);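 further: curves fitted for decreases only so hits reduce electrodes per burst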
# How it was run: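 Percent change from baseline in average electrode count per network burst, rat cortical cultures on 48-well MEAs; 40-min recordings each side of exposure, DIV 13 or 15; threshold 8x rms noise; DMSO as negative control.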
# [12] = CCTE_Shafer_MEA_acute_network_burst_percentage: CCTE's Neural Acute Assay for Percentage of Network Bursts, Shafer Lab (AID 2284022);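 further: curves fitted for loss so actives lower network burst percentage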
# How it was run: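 On DIV 13 or 15, at least three wells of rat cortical neurons per compound are dosed at 0.03-40 uM. Spontaneous firing is detected at 8x rms noise for 40 min before and after dosing at 37 C. The percent change in network-burst spike share is reported.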
# [13] = CCTE_Shafer_MEA_acute_cross_correlation_area: CCTE's Neural Acute Assay for Area of Cross Correlation, Shafer Lab (AID 2284024);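 further: area under pooled inter-electrode spike cross-correlation near zero lag as percent change from own baseline; curves fitted for loss of cross-correlation area so actives lower synchrony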
# How it was run: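 Extracellular recordings from cultured rat cortical neurons measure network synchrony as cross-correlation area; each well's post-compound value (0.03-40 uM, 40 min) is compared with its own 40 min baseline to give percent change.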
# [14] = CCTE_Shafer_MEA_acute_cross_correlation_HWHM: CCTE's Neural Acute Assay for Cross Correlation at Half Width at Half Maximum, Shafer Lab (AID 2284026);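 further: percent change per well from pre-dose baseline in spike cross-correlogram half width; hits are a decrease in cross-correlogram half width relative to DMSO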;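 on outcome: spontaneous network firing of rat primary cortical neurons on multiwell microelectrode arrays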
# How it was run: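 Percent change in cross-correlogram half width at half maximum, narrower meaning more synchrony, was derived per well from paired 40-min recordings before and during exposure to 0.03-40 uM compound in rat cortical cultures at 37 C.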
# [15] = CCTE_Shafer_MEA_acute_synchrony_index: CCTE's Neural Acute Assay for Synchrony, Shafer Lab (AID 2284027);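 further: network synchrony index of spontaneous spiking in primary rat cortical neurons on MEAs; fitted for loss of signal so actives lower synchrony relative to DMSO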
# How it was run: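 Primary rat cortical neurons on 16-electrode MEA wells were recorded 40 min at baseline (DIV 13 or 15) and 40 min after compound (0.03-40 uM) at 37 C. Synchrony index (0-1) expressed as percent change from baseline, versus DMSO.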
# [16] = CCTE_Harrill_HTTr_Apoptosis_MCF7: CCTE's 6-hour Apoptosis Assessment for the High-Throughput Transcriptomics (HTTr) Platform, in MCF-7 cells cultured in DMEM + 10% fetal bovine serum, Harrill Lab (AID 2284011)
# How it was run: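 Apoptosis in MCF-7 cells grown in DMEM with 10% fetal bovine serum was scored after a six hour exposure by high content imaging of caspase-3/7 activation (CellEvent Caspase 3/7 Green), with DMSO serving as negative control and baseline.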
# [17] = CCTE_Deisenroth_AIME_96WELL_CTox_Active: Cytotoxicity Assessment (CTOX) in CCTE's 96-well Estrogen Receptor Transactivation Assay with AIME metabolic competence (metabolism positive), Deisenroth Lab (AID 2284028; active means hit-call score of the fitted dose curve at least 0.9, where 1 is the maximum)
# How it was run: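 Chemicals (0.002–200 uM) were first incubated 2 h with alginate-immobilized phenobarbital/beta-naphthoflavone-induced male rat liver S9; conditioned medium then went onto VM7Luc4E2 cells for 24 h, with viability read by protease-substrate fluorescence, fitted bidirectionally.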
# [18] = CCTE_Deisenroth_AIME_96WELL_CTox_Inactive: Cytotoxicity Assessment (CTOX) in CCTE's 96-well Estrogen Receptor Transactivation Assay without AIME metabolic competence (metabolism negative), Deisenroth Lab (AID 2284029; active means hit-call score of the fitted dose curve at least 0.9, where 1 is the maximum)
# How it was run: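 Chemicals (10-point series, 0.002-200 uM) were incubated 2 h with alginate-water microspheres lacking S9. The conditioned medium was then transferred onto VM7Luc4E2 cells for 24 h. Viability was measured by protease-substrate cleavage to a fluorescent probe, with loss of signal fitted bidirectionally; n≥4 experimental replicates.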
compound,measurement,setting,value
CC(C)CCCCCCc1ccc(O)cc1,AC50,[1],6.02 µM (active)
same,AC50,[2],6.03 µM (active)
same,outcome,[3],inactive
same,outcome,[4],inactive
same,AC50,[5],6.34 µM (active)
same,outcome,[6],inactive
same,outcome,[7],inactive
same,AC50,[8],32.5 µM (active)
same,outcome,[9],inactive
same,outcome,[10],inactive
same,outcome,[11],inactive
same,outcome,[12],inactive
same,outcome,[13],inactive
same,AC50,[14],20 µM (active)
same,AC50,[15],16 µM (active)
C=CCOC(Cn1ccnc1)c1ccc(Cl)cc1Cl (stereo unspecified),AC50,[1],6.09 µM (active)
same,AC50,[2],6.09 µM (active)
same,outcome,[3],inactive
same,outcome,[4],inactive
same,AC50,[5],3.97 µM (active)
same,outcome,[6],inactive
same,outcome,[7],inactive
same,AC50,[8],3.32 µM (active)
same,outcome,[9],inactive
same,outcome,[10],inactive
same,outcome,[11],inactive
same,outcome,[12],inactive
same,outcome,[13],inactive
same,AC50,[14],5.57 µM (active)
same,AC50,[15],8.51 µM (active)
C#CCOC(=O)[C@@H](C)Oc1ccc(Oc2ncc(Cl)cc2F)cc1,outcome,[1],inactive
same,outcome,[2],inactive
same,outcome,[3],inactive
same,outcome,[16],inactive
same,outcome,[5],inactive
same,outcome,[6],inactive
same,outcome,[7],inactive
same,outcome,[8],inactive
same,outcome,[9],inactive
same,outcome,[10],inactive
same,outcome,[11],inactive
same,outcome,[12],inactive
same,outcome,[13],inactive
same,outcome,[14],inactive
same,outcome,[15],inactive
CCC(O)=C1C(=O)CC(C(=O)O)CC1=O (stereo unspecified),outcome,[3],inactive
CCCN(CCC)c1c([N+](=O)[O-])cc(C(F)(F)F)c(N)c1[N+](=O)[O-],outcome,[1],inactive
same,outcome,[2],inactive
same,AC50,[3],68.1 µM (active)
same,outcome,[4],inactive
same,outcome,[5],inactive
same,outcome,[6],inactive
same,outcome,[7],inactive
same,AC50,[8],31.1 µM (active)
same,outcome,[9],inactive
same,outcome,[10],inactive
same,outcome,[11],inactive
same,outcome,[12],inactive
same,outcome,[13],inactive
same,outcome,[14],inactive
same,outcome,[15],inactive
CCNc1nc(N)nc(Cl)n1,outcome,[1],inactive
same,outcome,[2],inactive
same,outcome,[3],inactive
same,outcome,[16],inactive
same,outcome,[5],inactive
same,outcome,[6],inactive
same,outcome,[7],inactive
same,outcome,[8],inactive
same,outcome,[9],inactive
same,outcome,[10],inactive
same,outcome,[11],inactive
same,outcome,[12],inactive
same,outcome,[13],inactive
same,outcome,[14],inactive
same,outcome,[15],inactive
Oc1ccc(C(c2ccc(O)cc2)C(Cl)(Cl)Cl)cc1,AC50,[1],4.04 µM (active)
same,AC50,[2],4.04 µM (active)
same,outcome,[3],inactive
same,outcome,[4],inactive
same,AC50,[5],2.22 µM (active)
same,outcome,[6],inactive
same,outcome,[7],inactive
same,AC50,[8],20 µM (active)
same,AC50,[9],3.02 µM (active)
same,AC50,[10],5 µM (active)
same,AC50,[11],34.4 µM (active)
same,AC50,[12],4.15 µM (active)
same,outcome,[13],inactive
same,AC50,[14],6.85 µM (active)
same,AC50,[15],34.3 µM (active)
same,AC50,[17],109 µM (active)
same,AC50,[18],101 µM (active)
O=C(c1ccc(O)cc1O)c1ccc(O)cc1O,outcome,[1],inactive
same,outcome,[2],inactive
same,outcome,[3],inactive
same,outcome,[16],inactive
same,outcome,[5],inactive
same,outcome,[6],inactive
same,outcome,[7],inactive
same,outcome,[8],inactive
same,outcome,[9],inactive
same,outcome,[10],inactive
same,outcome,[11],inactive
same,outcome,[12],inactive
same,outcome,[13],inactive
same,outcome,[14],inactive
same,outcome,[15],inactive
Cc1nn(C)c(Oc2ccccc2)c1C=NOCc1ccc(C(=O)OC(C)(C)C)cc1,AC50,[1],0.00424 µM (active)
same,AC50,[2],0.00449 µM (active)
same,outcome,[3],inactive
same,outcome,[16],inactive
same,outcome,[4],inactive
same,AC50,[5],0.003 µM (active)
same,outcome,[6],inactive
same,AC50,[7],3.08 µM (active)
same,AC50,[8],7.36 µM (active)
same,AC50,[9],0.39 µM (active)
same,outcome,[10],inactive
same,outcome,[11],inactive
same,AC50,[12],1.5 µM (active)
same,AC50,[13],0.003 µM (active)
same,AC50,[14],4.36 µM (active)
same,AC50,[15],3.27 µM (active)
CCCCCCC(C)OC(=O)COc1nc(F)c(Cl)c(N)c1Cl (stereo unspecified),outcome,[3],inactive
OB(O)O,outcome,[1],inactive
same,outcome,[2],inactive
same,outcome,[3],inactive
same,outcome,[4],inactive
same,outcome,[5],inactive
same,outcome,[6],inactive
same,outcome,[7],inactive
same,outcome,[8],inactive
same,outcome,[9],inactive
same,outcome,[10],inactive
same,outcome,[11],inactive
same,outcome,[12],inactive
same,outcome,[13],inactive
same,outcome,[14],inactive
same,outcome,[15],inactive
COC(=O)c1ccccc1C(=O)O,outcome,[1],inactive
same,outcome,[2],inactive
same,outcome,[3],inactive
same,outcome,[4],inactive
same,outcome,[5],inactive
same,outcome,[6],inactive
same,outcome,[7],inactive
same,outcome,[8],inactive
same,outcome,[9],inactive
same,outcome,[10],inactive
same,outcome,[11],inactive
same,outcome,[12],inactive
same,outcome,[13],inactive
same,outcome,[14],inactive
same,outcome,[15],inactive
O=C(O)c1ccccc1,outcome,[1],inactive
same,outcome,[2],inactive
same,outcome,[3],inactive
same,outcome,[16],inactive
same,outcome,[4],inactive
same,outcome,[5],inactive
same,outcome,[6],inactive
same,outcome,[7],inactive
same,outcome,[8],inactive
same,outcome,[9],inactive
same,outcome,[10],inactive
same,outcome,[11],inactive
same,outcome,[12],inactive
same,outcome,[13],inactive
same,outcome,[14],inactive
same,outcome,[15],inactive
